72 sequences from the supplement of paper PMC10338343 can be followed below.

± gives the standard deviation. Whole data set: some 6,600 sequences, median “pre-steady-state target cleavage rate” near 0.07, cut for the highest 2% near 0.72. Shown is part of a subset that was picked to be rich in the highest values.

This test concerns MIWI (PIWIL1) piRISC loaded with Kctd7 piRNA (30 nt). Nature of the test: pre-steady-state target cleavage rate (min^-1); MIWI and MILI are mouse PIWI proteins and EfPiwi is from a freshwater sponge; tags in brackets are library labels; higher = faster piRNA-guided slicing of the target. The settings on record: guide: Kctd7 piRNA 5'p-UGUUAAUCUCUCAGAGAAGGUGACAGUGAU; auxiliary factor: 500 nM mouse GTSF1. As for the experimental part: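 Cleave-'n-Seq: a library of target RNAs (target site embedded in constant flanks, ACAGCATTCCGCGTTAGTGATATCCG... 5' flank; DNA-blocked outside the site) at 0.1 nM was incubated with 1 nM active mouse MILI or MIWI piRISC (synthetic 5'-monophosphorylated piRNA guide) with or without 500 nM mouse GTSF1 at 33 °C for 1 min to 16 h. Uncleaved targets were sequenced and normalised to non-target controls, and the pooled three trials were fitted to a burst-and-steady-state model to give the pre-steady-state cleavage rate (min^-1; k3 is constrained to at most 1e-4). Sequence is the target site only; target names encode pairing extent (gX:gY) and contiguous / 1-mismatch / 2-mismatch / bulge geometry. Fits with R² ≤ 0 are excluded.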
Regarding UACACUGGUCACCUUCUCUGAGAGAUUAACA, the “pre-steady-state target cleavage rate” value amounted to 0.676 ± 0.038.

With AUCUCUGUCACCUUCUCUGAGAGAUUAACA, the “pre-steady-state target cleavage rate” value came to 0.713 ± 0.032. For UUACUGUCACCUUCUCUGAGAGAUUAACA, the “pre-steady-state target cleavage rate” value came out at 0.743 ± 0.041.

UACACGUCACCUUCUCUGAGAGAUUAACA: the “pre-steady-state target cleavage rate” value amounted to 0.737 ± 0.043. In the case of UACACUGUCACGAACUCUGAGAGAUUAACA, the “pre-steady-state target cleavage rate” value came out at 0.131 ± 0.019. Turning to UAGUGAGUCACGUUCUCAGAGAGAUUAACA, the “pre-steady-state target cleavage rate” value was 0.171 ± 0.017. Regarding UAGACUUUCACCUUCUCUGAGAGAUUAACA, the “pre-steady-state target cleavage rate” value stood at 0.612 ± 0.033. As for AUACACUGUCACCUUCUCUGAGAGAUUAACA, the figure is 0.752 ± 0.05; as for UUCACUGGUCACCUUCUCUGAGAGAUUAACA, 0.652 ± 0.034. UUGACUGUCACGUUCUCUGAGAGAUUAACA: the “pre-steady-state target cleavage rate” value is 0.711 ± 0.037. Consider AUCACUGUCACCUUCUUCUGAGAGAUUAACA, for which the “pre-steady-state target cleavage rate” value came to 0.212 ± 0.046. Turning to UAGACUGUCACCUCCUCUGAGAGAUUAACA, the “pre-steady-state target cleavage rate” value was determined as 0.744 ± 0.035. On to UACUCUGUCACCUUCUCUGAGAGAUUAACA, for which the “pre-steady-state target cleavage rate” value was 0.663 ± 0.03.

As to UAGUCUGUCACCAUCUCUGAGAGAUUAAGA, the “pre-steady-state target cleavage rate” value stood at 0.0769 ± 0.013.

As for UAGUGACACAGCUUCUCUGAGAGUUUAACA, the “pre-steady-state target cleavage rate” value worked out at 0.0412 ± 0.0084.

Take UAGUGACAGUCCUUCUCAGAGAGUUUAACA: the “pre-steady-state target cleavage rate” value was determined as 0.0044 ± 0.0027. The result for UUCACAGUCACCAUCUCUGAGAGAUUAACA reads 0.747 ± 0.039; that for UAGUGUGUCAGCUUCUCUGAGAGAUUAAGA, 0.0938 ± 0.015.

Take UAGACUGUCAGCUUCUCUGUGAGAUUAACA: the “pre-steady-state target cleavage rate” value stood at 0.198 ± 0.0095. With UAGUGACAGCCCUUCUCUGAGAGAUUAACA, the “pre-steady-state target cleavage rate” value was 0.184 ± 0.019. With AUGACUGUCACCUUCUCUGUGAGAUUAACA, the “pre-steady-state target cleavage rate” value was determined as 0.278 ± 0.013. Consider UUAACUGUCACCUUCUCUGAGAGAUUAACA, for which the “pre-steady-state target cleavage rate” value amounted to 0.581 ± 0.022. As for AACACUGUCACCUUCUCUGAGAGAUAUUGA, the “pre-steady-state target cleavage rate” value was 0.0742 ± 0.021. For the sequence UACACUGUCACCUUCUCUGAGAGUUUAUCA, the “pre-steady-state target cleavage rate” value came to 0.137 ± 0.041. Consider UAGUCUGUCACCUUGUCUGAGAGAUUUUGA, for which the “pre-steady-state target cleavage rate” value was determined as 0.197 ± 0.06. The result for UACACUGUCACGUUCUCUGAGAGAUUAACA reads 0.743 ± 0.037; that for AUCACUGUCACCUUCUCUGAGAGUUUAUCA, 0.753 ± 0.19; that for UUCAGUGUCACCUUCUCUGAGAGAUAAACA, 0.264 ± 0.033. Take UAGUGACUCACGUUCUCUGACAGAUUAACA: the “pre-steady-state target cleavage rate” value was 0.00367 ± 0.0032. Consider UAGACUCUCACCUUCUCUGAGAGAUUUUGA, for which the “pre-steady-state target cleavage rate” value worked out at 0.0479 ± 0.011.

Take UAGACUGUCACCUUUCUGAGAGAUUAACA: the “pre-steady-state target cleavage rate” value was 0.5 ± 0.033. UUCACUGUCUCCUUCACUGAGAGAUUAACA: the “pre-steady-state target cleavage rate” value amounted to 0.393 ± 0.032. Regarding UUCACUGUCACCUUCUCUGAGAGAAAAUGA, the “pre-steady-state target cleavage rate” value is 0.0429 ± 0.015. With UAGACUGUCACCUUCUCUCAGAGAUUAACA, the “pre-steady-state target cleavage rate” value was 0.154 ± 0.016.

Take AUCACUGUCACCGUCUCUGAGAGAUUAACA: the “pre-steady-state target cleavage rate” value came to 0.608 ± 0.038.

Consider UAGUCUGUCACGCUUCUCUGAGAGAUUAACA, for which the “pre-steady-state target cleavage rate” value came to 0.506 ± 0.025. Consider AUCACUGUCACCUUGUCUGAGAGAUUUUGA, for which the “pre-steady-state target cleavage rate” value was found to be 1.4 ± 0.36. Turning to AUCACUGUCACCUCUCUCUGAGAGAUUAACA, the “pre-steady-state target cleavage rate” value turned out to be 0.515 ± 0.031. In the case of AUCUGUGUCACCUUCUCUGAGAGAUUAACA, the “pre-steady-state target cleavage rate” value came out at 0.417 ± 0.025. As for UAGUGAGUCACCUUCACUGAGAGAUUUUGA, the “pre-steady-state target cleavage rate” value amounted to 0.0525 ± 0.017. Take UAGUGACAGACCUUCACUGAGAGUUUAACA: the “pre-steady-state target cleavage rate” value is 0.0305 ± 0.011.

For UAGACUGUCACCUUCUCUCAGAGUUUAACA, the “pre-steady-state target cleavage rate” value was 0.0473 ± 0.0063.

Take UAGUGACAGACCUUCCUCUGAGAGAUUAACA: the “pre-steady-state target cleavage rate” value turned out to be 0.0189 ± 0.004.

In the case of UAGACUGUCACCUGCUCUGAGAGAUUAACA, the “pre-steady-state target cleavage rate” value was determined as 0.77 ± 0.043.

On to UACACUGUCACCUUCACUGUGAGAUUAACA, for which the “pre-steady-state target cleavage rate” value was 0.116 ± 0.015. With UAGUCUGUCACCUUCUCUGAGACAUUAUCA, the “pre-steady-state target cleavage rate” value turned out to be 0.0172 ± 0.0056.

As to AACACAGUCACCUUCUCUGAGAGAUUAACA, the “pre-steady-state target cleavage rate” value was 0.736 ± 0.032. Consider UAGUGUGUCACCUUGUCUGAGAGAUUUUGA, for which the “pre-steady-state target cleavage rate” value was 0.00982 ± 0.0057. UAGUGAGUCACCUUCUGUCAGAGAUUAACA: the “pre-steady-state target cleavage rate” value is 0.00937 ± 0.0041. Consider UAGUCUGUCACCUUCUCUGAGAGAAAUACA, for which the “pre-steady-state target cleavage rate” value worked out at 0.0823 ± 0.015.

For UAGUCUCUCACGUUCUCUGAGAGAUUAACA, the “pre-steady-state target cleavage rate” value was 0.0195 ± 0.0042. Take UACACUGUCUCCUUCUCUGAGAGAUUAACA: the “pre-steady-state target cleavage rate” value is 0.599 ± 0.034. As for UAGUGACAGUGGUUUCUGAGAGAUUAACA, the figure is under 0.0001; as for AUCACUGUCACCAUCUCUGAGAGAUAAACA, 0.31 ± 0.03. As to UAGUGACAGACCUUCUCUGAGAUAUUAACA, the “pre-steady-state target cleavage rate” value turned out to be 0.0437 ± 0.011.

Turning to UAAACUGUCACCUUCUCUGAGAGAUUAACA, the “pre-steady-state target cleavage rate” value is 0.677 ± 0.03.

As for AUCACUGUCACCUUCUCUGAGAAUUAACA, the “pre-steady-state target cleavage rate” value came to 0.366 ± 0.11.

On to UACACUGACACCUUCUCUGAGAGAUUUUGA, for which the “pre-steady-state target cleavage rate” value came out at 0.0697 ± 0.019. Take UAGACUGUCAUCCUUCUCUGAGAGAUUAACA: the “pre-steady-state target cleavage rate” value was 0.262 ± 0.023. The result for AUGACUGUCAGCUUCUCUGAGAGAUUAACA reads 0.721 ± 0.046; that for AUCACUGUCACCUUCUCUGAGAGUAAAACA, 0.125 ± 0.024; that for UAGACUGUCACCUCUCUGAGAGAUUAACA, 0.321 ± 0.036.

As for UAGUGUGUCACCUUCUCUGAGACAUAAACA, the “pre-steady-state target cleavage rate” value was found to be 0.0331 ± 0.0077. Regarding UAGUGACUCACCUUGUCUGUGAGAUUAACA, the “pre-steady-state target cleavage rate” value worked out at 0.0416 ± 0.0061. For the sequence AUCACUGUCACCUUCACUGAGAGAUUUACA, the “pre-steady-state target cleavage rate” value was determined as 0.511 ± 0.082.

Take UAGUCUCUCACCUUCUCUGUGAGAUUAACA: the “pre-steady-state target cleavage rate” value amounted to 0.2 ± 0.015. For the sequence AUCACUGUCACCAUCUCUGUGAGAUUAACA, the “pre-steady-state target cleavage rate” value is 0.259 ± 0.021. As for UUCAUCUGUCACCUUCUCUGAGAGAUUAACA, the figure is 0.706 ± 0.03. Consider UAGUCUGUCACCUCUCUGAGAGAUUAACA, for which the “pre-steady-state target cleavage rate” value worked out at 0.447 ± 0.048. In the case of UAGUGACUCACCUUCUCUGAGAGAAUAAGA, the “pre-steady-state target cleavage rate” value is 0.02 ± 0.0073. With UACAGCUGUCACCUUCUCUGAGAGAUUAACA, the “pre-steady-state target cleavage rate” value worked out at 0.749 ± 0.036.

Take UACACUAGUCACCUUCUCUGAGAGAUUAACA: the “pre-steady-state target cleavage rate” value turned out to be 0.663 ± 0.029.
